# PubChem BioAssay
# The source made the active and inactive calls.
# Assay: viability profiling in MM1S myeloma cells – cell-based, resazurin fluorescence, basal, 24 h, PK04 Diversity Set, profiling panel (AID 1174);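 further: MM1S multiple myeloma cell line; test concentration not given here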
# Conditions: higher = more signal, called active from +8 up or from −8 down
row,Structure (SMILES),z-score
1,O=C1OCCC/C=C\[C@H]2OC34C=CCN(Cc5ccccc5)C(=O)[C@H]3N(CCCCCO)C(=O)[C@@H]4C12 (stereo not given in full),1.24 (inactive)
2,CO[C@H]1O[C@H](CO)[C@@H](OC(=O)Nc2ccc(C(F)(F)F)cc2)[C@H](OC(=O)Nc2ccccc2-c2ccccc2)[C@H]1OC(=O)Nc1ccccc1-c1ccccc1,-5.4 (inactive)
3,COCCOC(=O)N1C(=O)[C@@]2(c3cc(C#CCCO)ccc31)[C@H](C(=O)N1CCN(c3ncccn3)CC1)[C@H]1C(=O)O[C@H](c3ccccc3)[C@H](c3ccccc3)N1[C@@H]2c1ccc(O)cc1,0.359 (inactive)
4,[N-]=[N+]=NCc1ccccc1[C@H]1OC(c2ccc(OCCCO)cc2)=N[C@@]1(Cc1ccccc1)C(=O)N1CCOCC1,-0.0295 (inactive)
5,C=CCC(OC(C)=O)[C@@H]1[C@@H](N(Cc2ccc(-c3ccccc3)cc2)C(=O)c2ccc(C)cc2)c2cc(OCCCO)ccc2N1C(=O)c1ccc2ccccc2c1 (stereo not given in full),1.12 (inactive)
6,CCCCC(O)C1C=CC2C(=O)N(C)C(=O)C2N1Nc1ccccc1 (stereo not given),-1.39 (inactive)
7,COCCOC(=O)N1C(=O)[C@@]2(c3cc(C#CCC(C(=O)OC)C(=O)OC)ccc31)[C@H](C(=O)N1CCCCCCC1)[C@H]1C(=O)O[C@H](c3ccccc3)[C@H](c3ccccc3)N1[C@@H]2c1ccccc1OCCO,0.683 (inactive)
8,COC(=O)[C@@]1(Cc2ccccc2)[C@H]2c3cc(C(=O)N4CCCC4)n(Cc4ccc(C(F)(F)F)nc4)c3C[C@H]2CN1C(=O)c1ccccc1,-0.335 (inactive)
9,CN1C(=O)[C@]2(CCS(=O)(=O)c3ccccc3)N=C(c3ccc(OCCCO)cc3)O[C@@H]2c2ccccc21,-0.101 (inactive)
10,C=CCC(OC(C)=O)[C@@H]1[C@@H](N(Cc2cccc3ccccc23)C(=O)c2cccc3ccccc23)c2cc(OCCCO)ccc2N1C(=O)Cc1ccc2ccccc2c1 (stereo not given in full),-0.41 (inactive)
11,CCCCNC(=O)c1ccc(C#C[Si](C)(C)C)c(OC(C)=O)c1,-0.757 (inactive)
12,CCOC(=O)C1=CC[C@@H](c2ccccc2Cl)N(S(=O)(=O)c2ccc(C)cc2)[C@H]1c1cccc(OC)c1,-0.703 (inactive)
13,Cc1ccc(F)cc1S(=O)(=O)N[C@@H]1CCN(Cc2ccc3c(c2)OCO3)C1,-0.584 (inactive)
14,C#CCN(C/C=C/c1ccccc1)[C@H](CO[Si](C)(C)C(C)(C)C)c1ccccc1,-0.668 (inactive)
15,N[C@@H](Cc1ccccc1)Cn1cc(C2(O)CCCCC2)nn1,-0.156 (inactive)
16,COCCOC(=O)N1C(=O)[C@@]2(c3cc(C#CCC(C(=O)OC)C(=O)OC)ccc31)[C@H](c1ccc(OCCO)cc1)N1[C@H](c3ccccc3)[C@H](c3ccccc3)OC(=O)[C@H]1[C@@H]2C(=O)N1CCCCCCC1,0.13 (inactive)
17,COc1ccc(NC(=O)O[C@H]2[C@H](OC(=O)Nc3ccc4c(c3)OCO4)[C@H](OC(=O)Nc3ccc4c(c3)OCO4)[C@@H](OC)O[C@@H]2CO)cc1,-0.366 (inactive)
18,COc1ccc(NN2C(C(O)c3cc(C(F)(F)F)cc(C(F)(F)F)c3)C=CC3C(=O)N(C4CCCCC4)C(=O)C32)cc1 (stereo not given),0.0147 (inactive)

row,Structure (SMILES),z-score
1,COCCOC(=O)N1C(=O)[C@@]2(c3cc(C#Cc4ccc(OC)cc4)ccc31)[C@H](C(=O)Nc1nc3ccccc3s1)[C@H]1C(=O)O[C@H](c3ccccc3)[C@H](c3ccccc3)N1[C@@H]2c1ccccc1OCCO,1.34 (inactive)
2,C=C(COC)/C(=C/C[C@H](OC(=O)c1ccncc1)c1ccc(OCCO)cc1)c1cc(C(=O)OC)ccc1OC,-0.163 (inactive)
3,COc1ccc([Si](C)(C)[C@H]2[C@H](CCO)O[C@@]3(C(=O)N(Cc4ccccc4)c4ccc(N(C=O)c5ccccc5)cc43)[C@@H]2C)cc1,-2.24 (inactive)
4,C=CC[C@]1(C(=O)OC)N=C(c2ccc(OCCCO)cc2)O[C@H]1c1ccccc1N=[N+]=[N-],-0.455 (inactive)
5,COc1ccccc1CN1C(=O)c2ccccc2[C@](Cc2ccccc2I)(C(=O)NCCCN(C)C)[C@@H]1c1ccc(CO)cc1,-9.07 (active)
6,CC1CC/C=C\[C@H]2OC34C=CCN(c5ccc(Cl)cc5)C(=O)[C@H]3N(CCCO)C(=O)[C@]4(C)C2C(=O)O1 (stereo not given in full),-0.198 (inactive)
7,CC[C@H](C)C(=O)O[C@H]1CC[C@]2(C)C3=C(CCC2C1(C)C)[C@]1(C)CC[C@H]([C@H](C)CCCC(C)C)[C@@]1(C)CC3 (stereo not given in full),0.0978 (inactive)
8,CCOC(=O)C[C@H]1[C@H](OC(=O)c2cc3ccccc3oc2=O)[C@@H](NC(=O)C2CCCCC2)c2cc(OCCCO)ccc2N1C(=O)Cc1ccc(OC)cc1,-0.176 (inactive)
9,CC(C)C(=C=CC[C@@H](O)c1cccc(OCCO)c1)CCO,0.265 (inactive)
10,C=C(COC)/C(=C/C[C@H](OC(=O)c1ccncc1)c1cccc(OCCO)c1)c1cnc2ccccc2c1,-1.24 (inactive)
11,CC(C)CNC(=O)[C@@H]1c2ccccc2C(=O)N(Cc2ccccc2)[C@H]1c1ccc(CO)cc1,-0.628 (inactive)
12,C=C(COC)C(=O)CC[C@@H](OC(C)=O)c1ccc(OCCO)cc1,-0.487 (inactive)
13,CCCCC(=C=CC[C@H](O)c1ccc(OCCO)cc1)C[C@H](O)c1ccccn1,0.747 (inactive)
14,CC(C)c1ccc(NN2C(C(O)C(C)C)C=CC3C(=O)N(c4ccccc4)C(=O)C32)cc1 (stereo not given),-0.331 (inactive)
15,COCCOC(=O)N1C(=O)[C@@]2(c3cc(C#CC4=CCCCC4)ccc31)[C@H](C(=O)N1CCN(c3ncccn3)CC1)[C@H]1C(=O)O[C@H](c3ccccc3)[C@H](c3ccccc3)N1[C@@H]2c1ccccc1OCCO,1.02 (inactive)
16,CC(C)C(=C=CC[C@@H](O)c1ccccc1OCCO)C[C@@H](O)c1cc(Cl)cc(Cl)c1O,-1.35 (inactive)
17,COc1ccc(C(O)C2C=CC3C(=O)N(C)C(=O)C3N2Nc2ccc([N+](=O)[O-])cc2[N+](=O)[O-])cc1OCc1ccccc1 (stereo not given),-1.27 (inactive)
